Laboratory results from PubChem BioAssay AID2035 (National Center for Advancing Translational Sciences (NCATS), 2009).
The other results are listed elsewhere or left out. Calls of active or inactive are those of the source. Calls follow the shape of the dose curve; as a rule, active = well fitted inhibition curve with a large enough effect; inconclusive = small, poorly fitted or top-dose-only effect; inactive = flat fitted curve, though single readings scatter.

assay: Confirmatory Assay for Inhibitors of Human Galactokinase (GALK): Phenol-HRP redox assay counterscreen; conditions: Phenol red-HRP H2O2 redox cycling, absorbance 600 nm; series mostly up to 115 µM; activity change, negative = H2O2 signal: at the top concentration
Description: NIH Molecular Libraries Probe Production Centers Network [MLPCN] NIH Chemical Genomics Center [NCGC] MLPCN Grant: R03 MH085689-01 Assay Submitter (PI): Kent Lai (University of Utah School of Medicine, 50 N Mario Capecchi Drive, Salt Lake City, UT 84132) NCGC Assay Overview: One mM dithiothreitol (DTT) was used as a reducing agent to maintain the galactokinase (GALK) enzyme in its active form in the GALK qHTS screen (AID: 1868). However, it has been shown that in the presence of DTT a number of compounds also undergo redox recyling, generating a significant amount of H2O2 that can oxidize crucial cysteine residues in the enzyme, leading to and a false-positive result. To evaluate and flag redox recycling compounds for compounds re-acquired from the qHTS screen, an endpoint colorimetric assay developed by Johnston et al. was adopted and optimized for a 1536-well plate format. In brief, the assay detects the presence of H2O2 by following the change in absorbance at 600 nm due to oxidation of phenol red (Sigma, cat# 114537) catalyzed by horseradish peroxidase (HRP; Invitrogen). A stop reagent, 1N NaOH was added prior to reading the absorbance. DMSO and different concentrations of hydrogen peroxide (Sigma, cat# 216763) in the GALK buffer were used as negative and positive controls respectively.
NCGC Assay Protocol Summary: Two uL/well of GALK buffer (20mM HEPES pH8.0, 5 mM MgCl2, 60 mM NaCl, 1 mM DTT, 0.01% BSA final concentration) was dispensed into a 1536-well assay plates (Greiner, black clear bottom plates) with Aurora Discovery BioRAPTR Flying Reagent Dispenser (FRD; Beckton-Dickenson). Compound and control solutions (23 nL each) were transferred to the assay plate in their respective wells using Kalypsys pin tool equipped with a 1536-pin tool head and incubated at room temperature for 30 min. Presence of H2O2 produced by redox cycling compounds was detected by adding 2 uL/well phenol red - HRP detection reagent ([…] phenol red in 1x Hanks Balanced Salt Solution, 25 U/mL HRP final concentrations). After 15 min of room temperature incubation, the reaction was stopped by adding 2 uL/well 1N NaOH and incubated for an additional 1 hr at room temperature. The absorbance at 600 nm was measured using the ViewLux plate reader (Perkin Elmer, Waltham, MA) with 6000 light energy, 2 sec exposure, and 2x binning instrument settings.

Structure (SMILES) | activity change, negative = H2O2 signal | Potency
CCS(=O)(=O)C1=NSC2=NC(=O)/C(=C\c3ccc(OS(=O)(=O)c4ccccc4)cc3)C(=N)N21 | 7.35% (inactive) | 
O=C(Nc1nnc(S(=O)(=O)N2CCOCC2)s1)c1cccc(Br)c1 | -2.69% (inactive) | 
CCOC(=O)c1c(C)[nH]c2c1-c1ccccc1C(=O)C2=O |  | 1.19 µM (active)
N#C/C(=C(/O)Cc1cccc2ccccc12)c1nc2ccccc2s1 | 8.88% (inactive) | 
Oc1c(Cl)cc(Cl)c(Cl)c1Cc1c(O)c(Cl)cc(Cl)c1Cl | 2% (inactive) | 
N#Cc1c(N2CCCCC2)nc(N)c2c(N)nc(SCC(=O)O)cc12 |  | 18.8 µM (active)
COc1cccc2cc(-c3cc(=O)oc4cc(C)c(O)cc34)oc12 | 0.246% (inactive) | 
